Tau ThT inhib: tau fibrillization inhibition (ThT binding). recombinant tau K18 P301L, heparin-induced fibrillization, ThT fluorescence. hit rate 2.1% among 270,000. P10636. Potency, µM (highest dose often 57.4 µM), without a hit: top-dose activity, negative = inhibition, hits mostly inhibitors; also: nearly all actives have a fitted effect of over 55% in size
Target sequence (P10636 561-689 P618L limits assumed): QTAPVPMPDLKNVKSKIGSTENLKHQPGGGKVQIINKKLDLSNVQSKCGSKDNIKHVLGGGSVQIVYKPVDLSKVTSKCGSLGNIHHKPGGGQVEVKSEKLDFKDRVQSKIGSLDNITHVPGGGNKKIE
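Recombinant human tau K18 fragment […] carrying P301L, 15 uM unlabeled plus 0.24 uM Alexa 594-labeled, was fibrillized with 20 uM heparin in 100 mM sodium acetate pH 7 for 6 hr at 37 C; 30 uM ThT fluorescence read after 1 hr.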
Tau fluor counter: counter-screen for tau fibril formation inhibitors. tau K18 P301L (four-repeat tau fragment) Alexa594 fluorescence, heparin fibrillization. Potency, µM (titrated, usually from 57.7 µM), for inactives: at the top dose activity change, negative = decrease. hit rate 0.93% among 280,000; also: nearly all actives have a fitted effect of over 55% in size
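Human K18 P301L tau (15 uM unlabeled plus 0.24 uM Alexa 594-labeled, final) in 100 mM sodium acetate pH 7 was mixed with compound and 20 uM heparin and incubated 6 hr at 37 C.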
RORg inh: inhibitors of mouse ROR gamma transcriptional activity; hit rate 5.4% among 310,000; P51450; Potency, µM (highest dose often 53.6 µM), inactives show top-dose activity change, negative = inhibition, most hits filed as inhibitors; AID 2551; Drosophila S2 Gal4-RORgamma UAS-luciferase reporter, 20 h; also: nearly all actives have a fitted effect of over 60% in size
Target sequence (P51450 whole entry, looked up, the tested form may be a part): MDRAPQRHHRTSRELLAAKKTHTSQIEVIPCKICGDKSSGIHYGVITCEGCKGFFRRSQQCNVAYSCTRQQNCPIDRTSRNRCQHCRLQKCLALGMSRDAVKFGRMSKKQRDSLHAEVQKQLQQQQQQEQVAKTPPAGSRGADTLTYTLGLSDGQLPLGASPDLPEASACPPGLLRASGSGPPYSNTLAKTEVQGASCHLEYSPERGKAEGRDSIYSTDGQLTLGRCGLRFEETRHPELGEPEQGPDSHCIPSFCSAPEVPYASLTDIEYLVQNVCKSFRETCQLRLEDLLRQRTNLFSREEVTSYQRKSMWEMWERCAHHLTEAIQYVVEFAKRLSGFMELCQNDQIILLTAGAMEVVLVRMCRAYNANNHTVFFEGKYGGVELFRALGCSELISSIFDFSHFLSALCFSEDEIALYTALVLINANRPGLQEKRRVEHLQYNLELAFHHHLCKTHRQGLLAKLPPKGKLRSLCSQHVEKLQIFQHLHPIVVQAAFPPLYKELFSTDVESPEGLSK
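In this cell-based reporter format, copper sulfate (700 uM final) drives Gal4–ROR gamma fusion expression from a metallothionein promoter in Drosophila Schneider cells; compounds preincubated 1 hr, reporter read after 20 hr at ambient temperature.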
Tau FP inhib: inhibitors of human tau fibril formation; P10636; K18 P301L tau heparin fibrillization, Alexa594 FP, 6 h; Potency, µM (titrated, usually from 57.7 µM), inactives show top-dose activity, negative = inhibition, actives largely listed as inhibitors; hit rate 0.39% among 280,000; also: nearly all actives have a fitted effect of over 55% in size
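Compound effects on tau fibrillization are measured by Alexa 594 fluorescence polarization (ex 555, em 632 nm). K18 P301L tau is used at 15 uM with 0.24 uM labeled tracer, and 20 uM heparin induces aggregation over 6 hr at 37 C.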
VP16 counter: inhibits Gal4-VP16 luciferase reporter, ROR gamma counter-screen | Drosophila S2 Gal4-VP16 UAS-luciferase, luminescence, 20 h | Potency, µM (highest dose often 53.6 µM), inactives show at the highest dose activity, negative = inhibition, most hits filed as inhibitors | hit rate 3.5% among 310,000 | AID 2546;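 also: Gal4-VP16 expression switched on by copper sulfate through the metallothionein promoter; nearly all actives have a fitted effect of over 50% in size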
An asterisk follows results filed as active; u = inconclusive; x = not tested or not shown; [ ] = another dose, or the depositor's remark. Rows were chosen to be rich in hits. Some 7.3% of all compounds tested hit in one or more screens of this group. Calls follow the shape of the dose curve; as a rule, active = well fitted curve in the direction sought with a large enough effect; inconclusive = small, poorly fitted or top-dose-only effect, or another doubt; inactive = no such curve, though single readings can be large; an effect the other way counts as inactive or inconclusive. % is scaled to controls: 0 for no effect and ±100 for the full control effect; potency is read from the fitted curve at half-maximal effect.

SMILES | Tau ThT inhib | Tau fluor counter | RORg inh | Tau FP inhib | VP16 counter
COc1ccc(C=C2C(=O)c3ccccc3C2=O)cc1O | 8.9µM* | -30% | u | -6% | u
CCC1CC=CC2C1C(=O)N(Cc1ccccc1)C2c1ccc(C(F)(F)F)cc1 (centres undefined) | x | x | 23% | x | u
N=c1ccn2c(n1)O[C@H]1[C@@H](O)[C@@H](CO)O[C@H]12 | -5% | -6% | x | 2% | x
CC(=C\c1ccccc1)/C=C1/SC(=O)N(CCCC(=O)Nc2ccc(C(=O)O)cc2)C1=O | u | -3% | u | -4% | -4%
CN1CCN(C(=S)c2cn(CCOc3ccccc3F)c3ccccc23)CC1 | -6% | -22% | 14µM* | 12% | -8%
CC1=CSC2=NC(=O)/C(=C\c3cccn3-c3ccccc3)C(=N)N12 | 12% | 3% | -4% | -2% | 7%
Cc1ccccc1-c1nc(-c2ccccn2)no1 | -10% | -3% | 7.1µM* | -2% | 7.9µM*
COc1ccc(-c2nc(-c3ccccn3)no2)cc1 | 13% | 8% | 0.56µM* | 11% | 0.32µM*
O=C(C1CCC(=O)N(C2CCCC2)C1)N1CCC(Oc2ccccc2Cl)CC1 (centres undefined) | x | x | 12% | x | -13%
O=C(O)c1ccc(N/N=C/c2ccc(OC(=O)c3ccccc3Cl)cc2)cc1 | u | u | 0.4µM* | 3% | 0.32µM*
Cc1ccc(OCc2nc(-c3ccccn3)n[nH]2)cc1 | -13% | -12% | 3.2µM* | 0% | 5µM*
O=[N+]([O-])c1ccccc1S(=O)(=O)Nc1nc2ccccc2s1 | x | x | -19% | x | 5%
COC(=O)c1ccccc1NC(=O)c1nc(-c2ccc(Cl)cc2)n2c1CCCCC2 | 1% | -8% | x | -14% | x
CNc1ncc(Cc2ccccc2)s1 | 2% | -2% | 8.9µM* | -3% | -18%
FC(F)(F)c1ccccc1/C=N/n1c(COc2ccccc2)n[nH]c1=S | x | x | 5.6µM* | x | 10µM*
Cc1cccc(OCCn2c(=S)[nH]c3ccccc32)c1 | 9% | 8% | 1.3µM* | 7% | 1.6µM*
Cc1cc(NC(=O)c2ccccc2O)nc(C)n1 | -10% | -8% | u | -3% | -20%
N#C/C(=C\c1ccccc1[N+](=O)[O-])C(=O)NC1CCCCC1 | u | -19% | u | 5% | 8.9µM*
c1ccc(OCCSc2nnc3sc4ccccc4n23)cc1 | u | -18% | 11µM* | -6% | 11µM*
O=S(=O)(NCc1ccccn1)C(F)(F)F | x | x | 1.4µM* | x | u
Cc1ccc(-c2nc3ccccc3c(=O)n2NC(=O)COc2ccccc2)cc1 | 2% | -11% | u | u | u
O=C(Nc1cccc(N=Cc2cc(Br)cc(Br)c2O)c1)c1ccco1 | 14µM* | -22% | u | u | -18%
O=C(CN1CCN(Cc2ccccc2)CC1)N/N=C/c1ccc(Br)s1 | -15% | -7% | 5.6µM* | 8% | 10µM*
COc1ccc(C(=O)NCCn2cc(SCC(=O)Nc3ccc(F)cc3)c3ccccc32)cc1 | u | 14µM*[quencher] | x | u | x
CC1Cc2cc(S(=O)(=O)N(C)c3ccc(Br)cc3)ccc2N1C(=O)C1CC1 (centres undefined) | -5% | -18% | x | 2% | x
SMILES | Tau ThT inhib | Tau fluor counter | RORg inh | Tau FP inhib | VP16 counter
CCCCCn1c(C)c2c(OCC)cccc(=O)c2c1C | x | 9%[0.0958 µM] | -4% | -1%[0.0958 µM] | 1%
O=C(Nc1cccc(S(=O)(=O)N2CCCCCC2)c1)c1cc(=O)c2ccccc2o1 | -9% | 14µM*[quencher] | -2% | u | -16%
COC(=O)c1ccc(NC(=O)n2ncc3c(C)cccc32)cc1 | 4% | 5% | x | -2% | x
NC(=S)N/N=C1/CCSc2ccc3ccccc3c21 | -10% | -20% | 0.63µM* | -3% | 3.2µM*
O=C(CN(c1ccc2c(c1)OCCO2)S(=O)(=O)c1ccccc1)N1CCN(Cc2ccccc2)CC1 | -7% | -8% | 23% | 0% | 4%
COC(=O)C(CCSC)NC(=O)C1CCN(c2ncnc3c2nc2n3CCCCC2)CC1 (centres undefined) | 1% | 1% | x | -5% | x
O=C(O[C@@H]1OC2COC(=O)c3cc(O)c(O)c(O)c3-c3c(cc(O)c(O)c3O)C(=O)O[C@@H]([C@H]1O)[C@@H]2O)c1cc(O)c(O)c(O)c1 | 7.9µM* | 13µM*[quencher] | -39% | u | -16%
Cc1ccc(OCCn2cc(/C=C3\C(=O)NN(c4ccccc4)C3=O)c3ccccc32)cc1 | 7.1µM* | u | 25% | u | -6%
O=C(Nc1ccc(N2CCN(C(=O)c3ccccc3)CC2)cc1)c1ccc(Br)o1 | u | -24% | -10% | 5% | -3%
S=c1[nH]c2ccccc2n1CCOc1ccccc1 | x | x | -15%[1.91 µM] | x | 2.8µM*
O=C(N/N=C/c1ccc2c(c1)OCO2)/C(=C/c1ccc2c(c1)OCO2)NC(=O)c1ccccc1 | -13% | -16% | -10% | -6% | -2%
Cc1cc(-c2n[nH]c(=S)n2/N=C/C(Cl)=C/c2ccccc2)n[nH]1 | u | -21% | 8.9µM* | -6% | u
Cc1nn(C)c(C)c1NC(=O)Nc1cccc(C(F)(F)F)c1 | -1% | -1% | 6% | 0% | 1%
CCOC(=O)c1ccc(CN(Cc2ccc(F)cc2)S(=O)(=O)c2cc(C(=O)Nc3cccc(C(F)(F)F)c3)ccc2F)cc1 | 7% | 0% | x | 14µM* | x
CCOC(=O)[C@@]12C[C@@H]1/C(=N/O)c1ccccc1O2 | -3% | -7% | 18% | 0% | -7%
COCCNC(=S)N(CCc1c(C)[nH]c2ccc(F)cc12)Cc1cccs1 | -13% | 14µM*[quencher] | 7.9µM* | 13% | u
COc1cc(NC(=O)c2ccc(C)cc2C)ccc1NC(=O)c1cc2ccccc2o1 | x | x | 1.6µM* | x | u
CC1=NN(C(=O)c2ccccc2-n2cccc2)C(O)(C(F)(F)F)C1 (centres undefined) | -6% | -5% | 10µM* | 0% | u
C/C(Cl)=C\Cn1c(O)c(N=NC(N)=S)c2cc(Br)ccc21 | u | u | 3.2µM* | u | 3.2µM*
COc1ccc(NC(=O)Nc2ccccc2OCc2cc(=O)n3ccccc3n2)c(OC)c1 | u | u | x | 12% | x
CC1=NN(c2ccc(C)cc2)C(=O)/C1=C/c1ccc(-c2cc([N+](=O)[O-])ccc2O)o1 | x | x | u | x | -22%
O=C(NCCc1ccccc1)c1ccc2c(c1)CCN2S(=O)(=O)c1ccc(Cl)cc1 | -11% | u | x | -11% | x
O=C(NC(=S)N1CCN(c2ccc([N+](=O)[O-])cc2)CC1)c1ccc(F)cc1 | u | -22% | 1.1µM* | 0% | 1µM*
CC(=O)c1ccc(NC(=O)CSc2nnc3ccc(-c4ccc(Cl)cc4)nn23)cc1 | -14% | -19% | x | u | x
CC1=C(C(N)=O)C(c2ccc(F)cc2)n2nc(-c3ccc(N(C)C)cc3)nc2N1 (centres undefined) | u | u | x | -6% | x
CC(=O)C1=C(c2ccc(Br)cc2)C(=O)c2ccccc2C1=O | 8.9µM* | u | 14µM* | u | 6.3µM*
CN(Cc1ccccc1)S(=O)(=O)c1ccc(NC(=O)c2cc(=O)c3ccccc3o2)cc1 | 4% | u | x | u | x
COc1ccc(N=c2ssnc2Cl)cc1 | 13µM* | -24% | u | u | u

Screening results (PubChem)
